Measurements: ChEMBL document CHEMBL4513216, “Probing the Open Global Health Chemical Diversity Library for Multistage-Active Starting Points for Next-Generation Antimalarials” (ACS Infect Dis, 2020)
About 8,600 (12%) of roughly 69,000 compounds showed an effect of 50% or more. The sample as a whole holds a higher share of strong results than the screen did.

These compounds were tested on Plasmodium berghei (assay: Screen against P. berghei liver stage (PbLuc), transformed with Luciferase, at 10uM). Conditions: tested at 10 uM.
Type: functional, HepG2

In order of rising INHIBITION:
1. Cn1c2c(ccc1=O)CCN(Cc1ccoc1)CC2  -93%
2. Cc1ccc(C(=O)NCc2cccnc2N(C)C)s1  -85%
3. Cc1nc(C2CCCN2C(=O)CCn2cncn2)no1 (stereo not given)  -85%
4. Cc1nn(C)c2ncnc(NCc3nncn3C3CCCCC3)c12  -58.1%
5. CCCc1cc(C(=O)NCCN2CCCS2(=O)=O)[nH]n1  -40.96%
6. C[C@@H]1CN(Cc2ccccn2)C[C@]12CCN(Cc1cccnc1)C2=O  -38.1%
7. CC(C)CN1CC2(CCN(C(=O)c3cnccn3)CC2)CC1=O  -33%
8. CN(Cc1ccc(F)c(F)c1)Cc1cc2c(cc1Br)OCCO2  -30%
9. N#CC1(C(=O)N2C[C@H](Nc3ncccn3)[C@@H](C3CC3)C2)CCOCC1  -28.4%
10. Cc1noc(C)c1C(=O)NCc1cccnc1N(C)C  -25.66%
11. Cn1ccnc1CN1CCCN(C(=O)c2ccc(O)nc2)CC1  -24.3%
12. N#Cc1ccc(C(=O)O)nc1C=Cc1cccc(F)c1  -23.2%
13. Cc1ccnc(OC[C@@]23CCO[C@@H]2CCN(C2CCC2)C3)n1  -16.9%
14. CC(C)CN1CC2(CCN(C(=O)c3cn4cccnc4n3)CC2)CC1=O  -13.6%
15. Cc1ncsc1C(=O)N(Cc1ccccn1)C1CC1  -2.95%
16. CSc1ccccc1C(C(=O)O)N(C)CC1CCOCC1 (stereo not given)  -0.27%
17. CC(=O)Nc1nc(C(=O)N2CCCC2c2noc(C3CC3)n2)cs1 (stereo not given)  2.3%
18. Cc1ccnc(C(NC(=O)c2ccc(O)nc2C)C2CC2)n1 (stereo not given)  2.65%
19. CC(NCc1cccc2c1OCCO2)c1cc2c(cc1Br)OCCO2 (stereo not given)  4.15%
20. CN(C)S(=O)(=O)NCc1nn(CCN2CCCC2)c(=O)c2ccccc12  5.03%
21. CCc1nc(C2CCCN2C(=O)Cc2cccs2)no1 (stereo not given)  5.9%
22. CC(C)CN1CC2(CCN(C(=O)C(O)c3ccccc3Cl)CC2)CC1=O (stereo not given)  6.88%
23. N#Cc1ccc(C(=O)N2CCn3c(Cn4cccn4)cnc3C2)cc1  7.11%
24. c1csc(N2CCCN(Cc3noc(C4CC4)n3)CC2)n1  7.67%
25. Cc1ccsc1C(=O)NCc1cccnc1N(C)CCc1ccccn1  9.91%
26. CN(CCc1ccccc1)Cc1cnc(C2(C)CCCCO2)nc1 (stereo not given)  10.871%
27. CC(C)CN1CC2(CCN(C(=O)C3CSC(C)(C)C(=O)N3)CC2)CC1=O (stereo not given)  12%
28. Cc1ccc(C(=O)NCc2cccnc2N(C)C)o1  12.35%
29. CC(=O)N1C[C@H](c2cc(O)nc(C)n2)[C@@H](c2ccccc2F)C1  12.45%
30. O=S(=O)(c1cn[nH]c1)N1CCCC(O)(CN2CCOCC2)CC1 (stereo not given)  13.125%
31. CCC(CC)C(=O)n1ccn(S(=O)(=O)c2ccc(C)cc2)c1=O  14.3%
32. CSc1ccc(CN(CCO)C(=O)CCOc2ccccc2)cc1  15.7%
33. CCS(=O)(=O)CCNC(=O)NC(C)c1ccc(C)s1 (stereo not given)  17%
34. Cc1ccccc1CC(=O)N1C[C@@H]2COC[C@]2(CN(C)C)C1  20.5%
35. Cc1cc(C)n(CCNC(=O)c2cc(C3CC3)n[nH]2)n1  20.8%
36. CCCn1ccnc1CN1CCN(C2CCOCC2)CC(C(N)=O)C1 (stereo not given)  20.8%
37. COc1ccccc1CN(Cc1nc(Cc2ccccc2)no1)C1CC1  21.3%
38. Cc1ccnc(OC[C@@]23CCO[C@@H]2CCN(c2ncccn2)C3)n1  23.3%
39. O=C(NC1CC1)N1CCn2c(Cn3cccn3)cnc2C1  24.1%
40. CC1CCN(C(=O)c2cnc(CC3CCCN(C)C3)cn2)CC1 (stereo not given)  24.4%
41. COCC(=O)N1C[C@@H](c2cc(O)nc(C)n2)[C@H](c2ccccc2F)C1  24.49%
42. O=C([C@@H]1CCCO1)N1CCn2c(Cn3cccn3)cnc2C1  28.7%
43. CC(NC(=O)c1ccsc1)c1ccc2c(c1)NC(=O)CO2 (stereo not given)  29.25%
44. O=C(c1cc(Cl)c2c(c1)OCO2)N1CCCC(n2cncn2)C1 (stereo not given)  29.7%
45. CC(C)Oc1ccc2c(NC(=O)CNC(N)=O)nn(CC(F)(F)F)c2c1  29.7%
46. c1cnc2c(c1)cc([C@H]1CCCO1)n2CCN1CCOCC1  30.1%
47. CN(Cc1cscn1)Cc1cc2c(cc1Br)OCO2  31.9%
48. Cc1oc(C(=O)O)cc1S(=O)(=O)Nc1ccccc1F  34.7%
49. Cc1cccc(CN2Cc3[nH]nc(COc4cccnc4)c3C2)n1  34.9%
50. COc1cc(CN2C[C@H](OC)[C@]3(CCCO3)C2)ccc1F  35.2%
51. O=C(N1CCCC1)N1CCn2c(Cn3cccn3)cnc2C1  38.1%
52. Cc1ccnc(C(NC(=O)c2oc(C)nc2C)C2CC2)n1 (stereo not given)  38.5%
53. O=C(NCc1ccccc1)N1CCn2c(Cn3cccn3)cnc2C1  39.2%
54. O=S(=O)(C1CC1)N1CCn2c(Cn3cccn3)cnc2C1  41%
55. CC(C)c1cc(C(=O)N2C[C@@H]3CC[C@H]2CN(Cc2ccccn2)C3)no1  41.8%
56. Cc1nnsc1C(=O)NCc1cccnc1N(C)Cc1ccccc1  44.6%
57. CN(Cc1ccc(F)cc1)Cc1cc2c(cc1Br)OCCO2  44.8%
58. Cc1oc(C)c(C(=O)NCc2cccnc2N(C)C)c1C  50.4%
59. Cc1nnsc1C(=O)NCc1cccnc1N(C)C  51.5%
60. Cc1ncsc1C(=O)NCc1cccnc1N(C)CCc1ccccn1  52.5%
61. CN(Cc1ccc(F)cc1F)Cc1cc2c(cc1Br)OCCO2  52.6%
62. CC(C)CN1CC2(CCN(C(=O)C3CNC(=O)N3)CC2)CC1=O (stereo not given)  53%
63. CC(C)CN1CC2(CCN(C(=O)c3nc4ncccn4n3)CC2)CC1=O  56%
64. Cc1ccnc(OC[C@@]23CCO[C@@H]2CCN(S(C)(=O)=O)C3)n1  57.1%
65. O=C(NCc1cccnc1)N1CCn2c(Cn3cccn3)cnc2C1  57.9%
66. c1cnn(Cc2cnc3n2CCN(CC2CCCCC2)C3)c1  59%
67. Cc1nc(O)cc([C@@H]2CN(C(=O)C3CC3)C[C@H]2c2ccccc2F)n1  60.55%
68. CN(C)C(=O)N1CCn2c(Cn3cccn3)cnc2C1  62.5%
69. Cc1ccnc(C(NC(=O)c2sc(C)nc2C)C2CC2)n1 (stereo not given)  63.5%
70. CN(Cc1ccccc1F)Cc1cc2c(cc1Br)OCCO2  76.2%
